Assay results taken from PubChem BioAssay (Tox21).
Inconclusive results are not listed. Active and inactive are the calls of the source. Unless noted, calls follow the shape of the dose curve; as a rule, active = well fitted curve in the direction sought with a large enough effect in the repeat runs; inconclusive = weak or mixed curves; inactive = no such curve, though single readings can be large; an effect the other way counts as inactive or inconclusive.

Legend:
[1] = qHTS RealTime-Glo MT Cell Viability Assay in HEK293 cells - 24 hour (AID 1224886); also: top concentration of the series differs between compounds; nearly all actives have a fitted effect of over 50% in size
Outline: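 Nonlytic real-time viability readout: viable cells convert prosubstrate to NanoLuc substrate, giving luminescence proportional to live cell number. HEK293, 600 cells/well, compound added after 5 h, continuous culture at 37 C.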

[2] = qHTS RealTime-Glo MT Cell Viability Assay in HEK293 cells - 8 hour (AID 1224887); also: top concentration of the series differs between compounds; nearly all actives have a fitted effect of over 50% in size
Outline: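 Tox21 screen in HEK293 using RealTime-Glo MT chemistry, with cells and reagent co-dispensed. Luminescence proportional to viable cell number was captured at intervals during 40 h compound exposure at 37 C.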

[3] = A CellTox Green Cytotoxicity Assay to monitor cytotoxicity in HEK293 cells - 16 hour (AID 1224888); also: nearly all actives have a fitted effect of over 35% in size
Outline: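 Seeding of HEK293 cells together with cytotoxicity dye preceded a 5 h incubation at 37 C/5% CO2. Test compounds in DMSO were then added and fluorescence monitored across 40 h.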

[4] = qHTS RealTime-Glo MT Cell Viability Assay in HepG2 cells - 0 hour (AID 1224889); also: nearly all actives have a fitted effect of over 50% in size
Outline: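 Luminescence read-out: viable HepG2 cells reduce a prosubstrate to a NanoLuc substrate, giving a signal proportional to live cell number. Reads taken at 0, 8, 16, 24, 32 and 40 h of compound exposure at 37 C.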

[5] = A CellTox Green Cytotoxicity Assay to monitor cytotoxicity in HepG2 cells - 8 hour (AID 1224890); also: nearly all actives have a fitted effect of over 45% in size
Outline: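 Nonlytic assay: viable cells exclude the dye, so fluorescence scales with cell death. HepG2 at 600 cells/well, compounds added after 5 h, signal read across 40 h.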

[6] = qHTS assay to identify small molecule antagonists of the estrogen receptor alpha (ER-alpha) signaling pathway using the BG1 cell line in the presence of 0.1 nM 17-beta-estradiol - cell viability counter screen (AID 1259241); also: nearly all actives have a fitted effect of over 40% in size
Outline: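 VM7Luc4E2, 4,000 cells/well, phenol red-free medium + 10% charcoal-stripped FBS; 24 hr plating; cpd + 0.1 nM E2 final, 22 hr 37C/5% CO2; CellTiter-Fluor 30 min, fluorescence.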

[7] = qHTS assay to identify small molecule antagonists of the androgen receptor (AR) signaling pathway using the MDA cell line in the presence of 0.5 nM R1881 - cell viability counter screen (AID 1259242); also: nearly all actives have a fitted effect of over 45% in size
Outline: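 R1881 at 0.5 nM final stimulated MDA-kb2 cells during 16 hr compound treatment at 37C. Cytotoxicity read: CellTiter-Fluor fluorescence after 30 min.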

[8] = target: Estrogen receptor (Homo sapiens) (UniProt P03372); assay: qHTS assay to identify small molecule antagonists of the estrogen receptor alpha (ER-alpha) signaling pathway using the BG1 cell line in the presence of 0.1 nM 17-beta-estradiol (AID 1259244); also: nearly all actives have a fitted effect of over 50% in size
Sequence of Estrogen receptor (Homo sapiens) (P03372 whole entry, looked up): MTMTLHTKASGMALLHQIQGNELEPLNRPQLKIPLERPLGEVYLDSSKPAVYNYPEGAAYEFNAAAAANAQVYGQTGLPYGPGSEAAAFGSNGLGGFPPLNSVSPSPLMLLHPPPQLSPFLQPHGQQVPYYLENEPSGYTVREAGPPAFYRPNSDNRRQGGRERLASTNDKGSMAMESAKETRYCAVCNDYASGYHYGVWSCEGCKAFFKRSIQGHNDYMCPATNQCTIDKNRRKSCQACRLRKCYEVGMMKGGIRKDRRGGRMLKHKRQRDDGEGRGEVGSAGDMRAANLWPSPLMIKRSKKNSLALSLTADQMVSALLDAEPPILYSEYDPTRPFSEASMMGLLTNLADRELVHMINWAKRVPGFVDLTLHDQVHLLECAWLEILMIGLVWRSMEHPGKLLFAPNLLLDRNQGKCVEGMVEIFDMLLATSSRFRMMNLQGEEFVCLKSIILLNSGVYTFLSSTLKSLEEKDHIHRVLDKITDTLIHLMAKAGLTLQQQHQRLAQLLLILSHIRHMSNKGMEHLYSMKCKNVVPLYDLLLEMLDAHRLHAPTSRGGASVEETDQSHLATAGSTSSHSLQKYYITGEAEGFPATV
Outline: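 VM7Luc4E2; 4xERE-luciferase; 0.1 nM E2 final; 22 h co-incubation, 37C; ONE-Glo luminescence after 30 min at room temperature.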

[9] = qHTS assay to identify small molecule HDAC inhibitors (AID 1259364);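 also: wild-type HCT-116 cells with endogenous class I/II HDAC activity; top concentration of the series differs between compounds; nearly all actives have a fitted effect of over 45% in size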
Outline: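 Relative class I and II HDAC activity is taken from the luminogenic signal in HCT-116 cells, with compound exposure 2 hr and reagent development 30 min at room temperature.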

[10] = qHTS assay to identify small molecule HDAC inhibitors - cell viability counter screen (AID 1259365)
Outline: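 Luminescence from CellTiter-Glo, developed 30min at room temperature, reports viability of wild-type HCT-116 cells treated 2hr with compounds at 37 C and 5% CO2 after overnight plating.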

[11] = qHTS assay to identify small molecule agonists of the sonic hedgehog signaling (Shh) pathway - cell viability counter screen (AID 1259366); also: nearly all actives have a fitted effect of over 50% in size
Outline: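 Cytotoxicity counter screen run in the same wells as the Shh reporter assay. NIH/3T3 cells carrying a Gli1 response element–driven luciferase were treated with DMSO-dissolved compounds for 24hr, and live-cell protease activity was measured with CellTiter-Fluor.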

[12] = qHTS assay to identify small molecule antagonists of the sonic hedgehog signaling (Shh) pathway - cell viability counter screen (AID 1259367); also: nearly all actives have a fitted effect of over 55% in size
Outline: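 NIH/3T3-derived Gli1-Luc reporter cells (2,000 per well) rested 4 hr at 37 C, then received DMSO compounds plus conditioned medium. After 23 hr of treatment, CellTiter-Fluor was added for 1 hr at 37C and fluorescence read.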

[13] = qHTS assay to identify small molecule agonists of the sonic hedgehog signaling (Shh) pathway (AID 1259368; calls by dose curve;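 also: NIH/3T3-derived 3T3Gli1-Luc cells carrying a stable Gli1-driven firefly luciferase reporter; series mostly up to about 92 µM; nearly all actives have a fitted effect of over 15% in size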)
Outline: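 Mouse fibroblast (NIH/3T3) reporter cells with stably integrated Gli1-Luc were treated 24 hr with compound; firefly luciferase luminescence served as the read-out.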

[14] = qHTS assay to identify small molecule antagonists of the sonic hedgehog signaling (Shh) pathway (AID 1259369; calls by dose curve; also: nearly all actives have a fitted effect of over 45% in size)
Outline: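 Conditioned medium drives Shh signalling in 3T3Gli1-Luc cells; compounds in DMSO co-applied, 24hr at 37 C, then luciferase luminescence.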

[15] = target: Estrogen receptor beta (Homo sapiens) (UniProt Q92731); assay: qHTS assay to identify small molecule agonists of the estrogen receptor beta (ER-beta) signaling pathway (AID 1259377; active = well fitted activation curve with a large enough effect in the signal ratio in the repeat runs, not every such curve was filed as active; the % refers to the signal ratio)
Sequence of Estrogen receptor beta (Homo sapiens) (Q92731 whole entry, looked up): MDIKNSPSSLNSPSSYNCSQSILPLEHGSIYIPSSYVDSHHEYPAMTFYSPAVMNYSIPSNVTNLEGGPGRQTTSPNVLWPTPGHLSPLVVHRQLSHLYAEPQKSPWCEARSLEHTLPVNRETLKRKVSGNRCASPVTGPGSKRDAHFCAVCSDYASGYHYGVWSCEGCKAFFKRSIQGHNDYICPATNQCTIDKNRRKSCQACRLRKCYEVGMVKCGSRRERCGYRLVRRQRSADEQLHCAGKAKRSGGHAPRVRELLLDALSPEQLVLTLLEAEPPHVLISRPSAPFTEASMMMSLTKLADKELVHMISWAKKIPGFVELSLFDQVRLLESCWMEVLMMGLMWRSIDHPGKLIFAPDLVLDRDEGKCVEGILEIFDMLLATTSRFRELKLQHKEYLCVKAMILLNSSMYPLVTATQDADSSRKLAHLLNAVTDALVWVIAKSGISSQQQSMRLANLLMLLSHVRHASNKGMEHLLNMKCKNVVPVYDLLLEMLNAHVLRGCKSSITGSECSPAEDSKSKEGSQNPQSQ
Outline: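 HEK293T ER-beta-UAS-bla; 2% charcoal-stripped FBS; cells pre-incubated 6 hr, compound 16 hr, 37C/5% CO2; LiveBLAzer B/G FRET substrate 2 h RT; fluorescence intensity read.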

[16] = target: Estrogen receptor beta (Homo sapiens) (UniProt Q92731); assay: qHTS assay to identify small molecule antagonists of the estrogen receptor beta (ER-beta) signaling pathway (AID 1259378; active = well fitted inhibition curve with a large enough effect in the signal ratio in the repeat runs, not every such curve was filed as active; the % refers to the signal ratio)
Outline: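 ER-beta-UAS-bla HEK293T (GripTite) cells in 2% charcoal-stripped FBS medium were preincubated 6 hr at 37C, dosed with compound, then stimulated with 1 nM E2 (final) for 16 hr; beta-lactamase reporter read by B/G FRET fluorescence after 2 hr substrate loading.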

[17] = qHTS assay to identify small molecule agonists of the androgen receptor (AR) signaling pathway in the presence of an antagonist - cell viability counter screen (AID 1259379);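 also: MDA-kb2 human breast cancer cells carrying an MMTV luciferase reporter; series mostly up to about 92 µM; nearly all actives have a fitted effect of over 25% in size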
Outline: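 A CellTiter-Fluor read-out measured viability of MDA-kb2 reporter cells (MMTV promoter with AR and GR response elements). Treatment: nilutamide 3.0uM final with compounds at 15 concentrations, 16 hr, 37C, 0% CO2.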

[18] = qHTS assay to identify small molecule agonists of the estrogen receptor beta (ER-beta) signaling pathway - cell viability counter screen (AID 1259380); also: nearly all actives have a fitted effect of over 30% in size
Outline: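 Cells used were ER-beta-UAS-bla HEK293T in medium with 2% charcoal-stripped FBS. They were treated for 16 hr at 37C. Viability came from CellTiter-Glo luminescence.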

[19] = qHTS assay to identify small molecule phospholipidosis (PLD) inducers (AID 1259344; active = well fitted curve in the direction sought with a large enough effect; an effect the other way counts as inactive or inconclusive)
Outline: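 HepG2 cells on collagen I, attached 4 h at 37 C, were co-treated with compound and LipidTOX Red dye for 24 h at 37 C, then fixed with paraformaldehyde plus Hoechst 33342 and imaged by high-content microscopy for phospholipid accumulation.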
% is scaled to controls: 0 for no effect and ±100 for the full control effect.

O=C1CCCCO1
inactive: Potency [1] | Potency [2] | Potency [3] | Potency [4] | Potency [5] | outcome [6] | outcome [7] | outcome [8] | Potency [9] | outcome [10] | outcome [11] | outcome [12] | outcome [13] | Potency [14] | Potency [15] | Potency [16] | outcome [17] | outcome [18]

CC1=C(C(=O)O)N2C(=O)[C@@H](NC(=O)[C@H](N)C3=CCC=CC3)[C@H]2SC1
inactive: Potency [1] | Potency [2] | Potency [3] | Potency [4] | Potency [5] | outcome [6] | outcome [7] | outcome [8] | PLD induction [19] 0.229% [at 7.66 µM] | Potency [9] | outcome [10] | outcome [11] | outcome [12] | outcome [13] | Potency [14] | Potency [15] | outcome [17]

O=C=NCC1CCCC(CN=C=O)C1 (stereo unspecified)
inactive: Potency [1] | Potency [2] | Potency [3] | Potency [4] | Potency [5] | outcome [6] | outcome [7] | outcome [8] | Potency [9] | outcome [10] | outcome [11] | outcome [12] | outcome [13] | Potency [14] | Potency [15] | outcome [17] | outcome [18]

C=CCCCCCCCCC(=O)OCCCC
inactive: Potency [1] | Potency [2] | Potency [3] | Potency [4] | Potency [5] | outcome [6] | outcome [7] | outcome [8] | Potency [9] | outcome [10] | outcome [11] | outcome [12] | outcome [13] | Potency [14] | Potency [15] | Potency [16] | outcome [17] | outcome [18]

CC(C)(CO)C(O)C(=O)NCCCO (stereo unspecified)
inactive: Potency [1] | Potency [2] | Potency [3] | Potency [4] | Potency [5] | outcome [6] | outcome [7] | outcome [8] | Potency [9] | outcome [10] | outcome [11] | outcome [12] | outcome [13] | Potency [14] | Potency [15] | Potency [16] | outcome [17] | outcome [18]

O=C1CCC(=O)N1Cl
inactive: Potency [1] | Potency [2] | Potency [3] | Potency [4] | Potency [5] | outcome [6] | outcome [7] | outcome [8] | Potency [9] | outcome [10] | outcome [11] | outcome [12] | outcome [13] | Potency [14] | Potency [15] | Potency [16] | outcome [17] | outcome [18]

O=C(O)[C@H](O)c1ccccc1
inactive: Potency [1] | Potency [2] | Potency [3] | Potency [4] | Potency [5] | outcome [6] | outcome [7] | outcome [8] | outcome [19] | Potency [9] | outcome [10] | outcome [11] | outcome [12] | outcome [13] | Potency [14] | outcome [17] | outcome [18]

CCCC(=O)Nc1ccc(OCC(O)CNC(C)C)c(C(C)=O)c1 (stereo unspecified)
inactive: Potency [1] | Potency [2] | Potency [3] | Potency [4] | Potency [5] | outcome [6] | outcome [7] | outcome [8] | outcome [19] | Potency [9] | outcome [10] | outcome [11] | outcome [12] | outcome [13] | Potency [14] | Potency [15] | outcome [17] | outcome [18]

CCCCCCCCCCCCCCC(=O)NC(CO)CCCCCCCCCCCCCC (stereo unspecified)
inactive: Potency [1] | Potency [2] | Potency [3] | Potency [4] | Potency [5] | outcome [6] | outcome [7] | outcome [8] | Potency [9] | outcome [10] | outcome [11] | outcome [12] | outcome [13] | Potency [14] | Potency [15] | Potency [16] | outcome [17] | outcome [18]

Cc1c(NC(=O)c2cccnc2)c(=O)n(-c2ccccc2)n1C
inactive: Potency [1] | Potency [2] | Potency [3] | Potency [4] | Potency [5] | outcome [6] | outcome [7] | outcome [8] | outcome [19] | Potency [9] | outcome [10] | outcome [11] | outcome [13] | Potency [14] | outcome [17]

CO[C@@]1(NC(=O)Cc2cccs2)C(=O)N2C(C(=O)O)=C(COC(N)=O)CS[C@@H]21
inactive: Potency [1] | Potency [2] | Potency [3] | Potency [4] | Potency [5] | outcome [6] | outcome [7] | outcome [8] | outcome [19] | Potency [9] | outcome [10] | outcome [11] | outcome [12] | outcome [13] | Potency [14] | outcome [17] | outcome [18]

CCNC(=O)NCc1cccc(Cl)c1
inactive: Potency [1] | Potency [2] | Potency [3] | Potency [4] | Potency [5] | outcome [6] | outcome [7] | outcome [8] | outcome [19] | Potency [9] | outcome [10] | outcome [11] | outcome [13] | Potency [14] | outcome [17]

O=C(Cn1ccnc1[N+](=O)[O-])NCc1ccccc1
inactive: Potency [1] | Potency [2] | Potency [3] | Potency [4] | Potency [5] | outcome [6] | outcome [7] | outcome [8] | outcome [19] | outcome [10] | outcome [11] | outcome [12] | outcome [13] | Potency [14] | Potency [15] | Potency [16] | outcome [17] | outcome [18]

NCC1(Cc2noc(=O)[nH]2)CCCCC1
inactive: Potency [1] | Potency [2] | Potency [3] | Potency [4] | Potency [5] | outcome [6] | outcome [7] | outcome [8] | Potency [9] | outcome [10] | outcome [11] | outcome [12] | outcome [13] | Potency [14] | Potency [15] | Potency [16] | outcome [17] | outcome [18]

O=C(CN1CCNCC1)NC1CCCCC1
inactive: Potency [1] | Potency [2] | Potency [3] | Potency [4] | Potency [5] | outcome [6] | outcome [7] | outcome [8] | outcome [19] | outcome [10] | outcome [11] | outcome [13] | Potency [14] | outcome [17]
